Among the data in publication PMC7862700, “An all-to-all approach to the identification of sequence-specific readers for epigenetic DNA modifications on cytosine” are binding signal values, retold here.

Experiment in all cases: DAPPL (digital affinity profiling via proximity ligation, sequencing); 10 mM Tris-HCl pH 7.5, 50 mM NaCl, 1 mM DTT, 4% glycerol, room temperature, 30 min; GST-TFs on glutathione beads, 16-mer random dsDNA library, 0.1% formaldehyde crosslink after washing; high values mean tight binding
Holding throughout (details): protein: recombinant; tags: N-terminal GST; dsDNA, one strand shown

One assay deals with T1, FLI1 (Homo sapiens, UniProt Q01543 1-452).
T1 sequence: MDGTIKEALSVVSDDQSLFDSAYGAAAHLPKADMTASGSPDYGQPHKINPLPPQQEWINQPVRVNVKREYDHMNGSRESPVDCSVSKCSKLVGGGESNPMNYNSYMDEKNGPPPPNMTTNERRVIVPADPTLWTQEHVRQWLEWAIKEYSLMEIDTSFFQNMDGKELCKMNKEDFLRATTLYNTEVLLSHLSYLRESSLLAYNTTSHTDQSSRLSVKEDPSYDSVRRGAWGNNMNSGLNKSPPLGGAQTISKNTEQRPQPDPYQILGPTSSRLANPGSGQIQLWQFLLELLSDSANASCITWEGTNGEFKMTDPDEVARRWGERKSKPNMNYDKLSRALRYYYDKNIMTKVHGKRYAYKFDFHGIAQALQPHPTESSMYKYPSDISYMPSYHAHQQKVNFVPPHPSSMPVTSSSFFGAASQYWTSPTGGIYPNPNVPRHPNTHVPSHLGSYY
In short, it runs like this: (§1)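 Beads coated with glutathione captured GST-fused human transcription factors that had been expressed in yeast, and the factors were then given DNA barcodes and pooled with a tag-only sample. The pools were incubated with 200 nmole of a random double-stranded 16-mer DNA library in Tris/NaCl/DTT/glycerol buffer for 30 min at room temperature, washed, crosslinked with 0.1% formaldehyde and proximity-ligated with BsaI/T4 ligase at 37 °C for 1 h. PCR amplification and Illumina NextSeq500 sequencing came last. Binding signal is each hexamer's read frequency for a factor divided by its frequency for the tag-only sample.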

The next assay concerns the target T2, ELK1 (Homo sapiens, UniProt P19419 1-428).
T2 sequence: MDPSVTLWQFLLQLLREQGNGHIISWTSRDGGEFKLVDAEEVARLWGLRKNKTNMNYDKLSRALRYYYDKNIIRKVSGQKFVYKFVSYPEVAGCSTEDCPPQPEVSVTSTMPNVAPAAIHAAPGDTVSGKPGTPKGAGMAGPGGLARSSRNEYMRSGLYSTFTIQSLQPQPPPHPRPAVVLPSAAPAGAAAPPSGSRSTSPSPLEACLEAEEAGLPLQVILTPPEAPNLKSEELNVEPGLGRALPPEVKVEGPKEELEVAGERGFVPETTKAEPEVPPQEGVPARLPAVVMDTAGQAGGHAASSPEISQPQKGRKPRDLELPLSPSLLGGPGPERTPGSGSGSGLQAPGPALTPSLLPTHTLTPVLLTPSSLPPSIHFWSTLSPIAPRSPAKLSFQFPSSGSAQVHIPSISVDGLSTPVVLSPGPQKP
In outline:
as §1

The target of the next assay is T3, GABPA (Homo sapiens, UniProt Q06546 1-454).
T3 sequence: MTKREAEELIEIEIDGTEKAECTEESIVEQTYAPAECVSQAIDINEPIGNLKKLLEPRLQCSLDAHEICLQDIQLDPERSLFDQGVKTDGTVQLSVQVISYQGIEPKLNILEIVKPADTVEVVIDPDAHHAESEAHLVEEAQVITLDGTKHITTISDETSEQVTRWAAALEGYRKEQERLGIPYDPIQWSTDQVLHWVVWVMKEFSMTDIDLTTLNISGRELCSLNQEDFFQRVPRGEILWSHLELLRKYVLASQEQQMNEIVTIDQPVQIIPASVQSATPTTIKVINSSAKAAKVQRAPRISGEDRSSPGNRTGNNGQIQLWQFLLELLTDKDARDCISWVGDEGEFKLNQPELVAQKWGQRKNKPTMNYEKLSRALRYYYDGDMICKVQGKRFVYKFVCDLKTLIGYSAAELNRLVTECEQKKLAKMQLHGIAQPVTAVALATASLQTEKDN
In short, it runs like this:
as §1

In another assay the target is T4, ERG (Homo sapiens, UniProt P11308 1-479).
T4 sequence: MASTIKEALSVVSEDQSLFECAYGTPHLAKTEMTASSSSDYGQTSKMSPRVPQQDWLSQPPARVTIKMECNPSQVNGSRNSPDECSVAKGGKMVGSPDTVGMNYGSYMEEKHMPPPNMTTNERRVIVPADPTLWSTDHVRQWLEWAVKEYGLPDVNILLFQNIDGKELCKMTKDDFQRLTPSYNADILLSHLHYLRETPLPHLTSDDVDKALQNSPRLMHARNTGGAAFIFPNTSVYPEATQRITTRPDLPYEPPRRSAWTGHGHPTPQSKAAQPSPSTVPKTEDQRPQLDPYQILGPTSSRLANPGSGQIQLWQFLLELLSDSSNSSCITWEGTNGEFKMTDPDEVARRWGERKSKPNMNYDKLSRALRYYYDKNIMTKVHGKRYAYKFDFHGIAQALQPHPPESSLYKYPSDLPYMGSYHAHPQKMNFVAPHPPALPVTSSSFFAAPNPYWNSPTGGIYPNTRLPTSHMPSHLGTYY
In short, it runs like this:
as §1

Another assay addresses ELF1 (Homo sapiens, UniProt P32519 1-619). In short, it runs like this:
as §1

The next assay has as its target T5, EHF (Homo sapiens, UniProt Q9NZC4 1-300).
T5 sequence: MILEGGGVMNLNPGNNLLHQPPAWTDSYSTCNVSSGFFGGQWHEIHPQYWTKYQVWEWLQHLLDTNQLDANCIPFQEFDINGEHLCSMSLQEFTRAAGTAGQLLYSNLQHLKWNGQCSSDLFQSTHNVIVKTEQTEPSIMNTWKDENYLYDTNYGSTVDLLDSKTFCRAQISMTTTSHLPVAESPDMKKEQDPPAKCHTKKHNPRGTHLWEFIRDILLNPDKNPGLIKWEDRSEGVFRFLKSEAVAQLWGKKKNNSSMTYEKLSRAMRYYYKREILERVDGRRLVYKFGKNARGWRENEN
In outline:
as §1

The target of another assay is SPI1 (Homo sapiens, UniProt P17947 1-270). In outline: as §1
For another assay, the target named is SPIB (Homo sapiens, UniProt Q01892 1-262). In short, it runs like this:
as §1

The target of the next assay is T6, ELK3 (Homo sapiens, UniProt P41970 1-407).
T6 sequence: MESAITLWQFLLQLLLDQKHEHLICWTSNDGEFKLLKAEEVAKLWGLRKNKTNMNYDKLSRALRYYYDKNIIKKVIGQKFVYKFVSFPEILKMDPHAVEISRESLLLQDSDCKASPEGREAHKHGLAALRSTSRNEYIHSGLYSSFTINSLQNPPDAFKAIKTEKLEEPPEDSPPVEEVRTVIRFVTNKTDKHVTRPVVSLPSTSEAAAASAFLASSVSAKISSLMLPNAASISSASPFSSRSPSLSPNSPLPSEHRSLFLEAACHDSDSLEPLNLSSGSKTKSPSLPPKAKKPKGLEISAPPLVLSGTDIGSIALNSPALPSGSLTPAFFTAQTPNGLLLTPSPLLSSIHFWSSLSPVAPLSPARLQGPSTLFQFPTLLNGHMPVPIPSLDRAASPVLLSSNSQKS
In outline: as §1

In a further assay the target is T7, FEV (Homo sapiens, UniProt Q99581 1-238).
T7 sequence: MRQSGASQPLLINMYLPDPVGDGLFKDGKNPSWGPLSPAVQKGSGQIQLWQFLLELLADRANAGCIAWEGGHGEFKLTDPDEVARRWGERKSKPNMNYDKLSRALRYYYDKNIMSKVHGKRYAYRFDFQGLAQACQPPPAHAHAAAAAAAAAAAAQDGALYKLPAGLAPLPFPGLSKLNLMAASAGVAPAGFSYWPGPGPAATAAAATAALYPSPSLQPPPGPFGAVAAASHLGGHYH
In outline: as §1

Another assay concerns the target ETV5 (Homo sapiens, UniProt P41161 1-510). In short, it runs like this: as §1
The target of a further assay is T8, SPIC (Homo sapiens, UniProt Q8N5J4 1-248).
T8 sequence: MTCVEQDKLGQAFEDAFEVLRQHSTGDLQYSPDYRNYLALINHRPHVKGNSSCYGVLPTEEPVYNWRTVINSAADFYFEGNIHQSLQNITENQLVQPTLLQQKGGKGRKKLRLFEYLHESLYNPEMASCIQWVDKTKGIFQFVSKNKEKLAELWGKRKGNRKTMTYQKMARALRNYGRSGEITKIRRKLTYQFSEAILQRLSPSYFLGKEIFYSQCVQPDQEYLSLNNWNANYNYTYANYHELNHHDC
In short, it runs like this: as §1

The target in the next assay is ELF4 (Homo sapiens, UniProt Q99607 1-663). In short, it runs like this:
as §1

For another assay, the target named is ETV1 (Homo sapiens, UniProt P50549 1-477). In outline:
as §1

Another assay has as its target T9, ERF (Homo sapiens, UniProt P50548 1-548).
T9 sequence: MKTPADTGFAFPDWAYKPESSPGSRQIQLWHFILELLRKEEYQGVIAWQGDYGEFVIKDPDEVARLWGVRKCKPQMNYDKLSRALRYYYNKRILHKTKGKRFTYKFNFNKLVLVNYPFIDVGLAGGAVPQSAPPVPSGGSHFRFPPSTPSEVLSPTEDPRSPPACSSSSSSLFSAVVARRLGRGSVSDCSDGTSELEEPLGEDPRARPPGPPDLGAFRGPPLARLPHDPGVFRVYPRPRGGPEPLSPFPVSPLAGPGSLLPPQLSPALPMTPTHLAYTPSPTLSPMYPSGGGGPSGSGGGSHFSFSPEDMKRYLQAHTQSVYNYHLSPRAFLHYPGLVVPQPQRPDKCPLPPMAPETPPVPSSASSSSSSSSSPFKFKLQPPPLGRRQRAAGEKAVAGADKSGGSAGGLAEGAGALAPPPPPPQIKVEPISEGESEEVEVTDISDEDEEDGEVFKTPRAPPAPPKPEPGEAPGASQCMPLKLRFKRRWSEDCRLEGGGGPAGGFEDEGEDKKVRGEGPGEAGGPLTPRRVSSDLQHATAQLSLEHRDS
In outline:
as §1

A further assay deals with T10, ETV3L (Homo sapiens, UniProt Q6ZN32 1-361).
T10 sequence: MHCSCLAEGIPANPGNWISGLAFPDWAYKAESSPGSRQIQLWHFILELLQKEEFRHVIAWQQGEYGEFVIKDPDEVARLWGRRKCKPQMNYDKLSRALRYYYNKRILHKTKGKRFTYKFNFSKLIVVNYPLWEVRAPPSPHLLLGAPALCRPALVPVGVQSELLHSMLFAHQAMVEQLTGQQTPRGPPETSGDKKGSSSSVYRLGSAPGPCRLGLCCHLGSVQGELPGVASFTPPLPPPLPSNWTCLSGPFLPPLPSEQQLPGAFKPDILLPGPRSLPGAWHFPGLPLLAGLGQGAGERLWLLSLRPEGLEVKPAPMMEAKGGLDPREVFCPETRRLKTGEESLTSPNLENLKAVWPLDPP
In short, it runs like this:
as §1

The target in another assay is T11, ETS2 (Homo sapiens, UniProt P15036 1-469).
T11 sequence: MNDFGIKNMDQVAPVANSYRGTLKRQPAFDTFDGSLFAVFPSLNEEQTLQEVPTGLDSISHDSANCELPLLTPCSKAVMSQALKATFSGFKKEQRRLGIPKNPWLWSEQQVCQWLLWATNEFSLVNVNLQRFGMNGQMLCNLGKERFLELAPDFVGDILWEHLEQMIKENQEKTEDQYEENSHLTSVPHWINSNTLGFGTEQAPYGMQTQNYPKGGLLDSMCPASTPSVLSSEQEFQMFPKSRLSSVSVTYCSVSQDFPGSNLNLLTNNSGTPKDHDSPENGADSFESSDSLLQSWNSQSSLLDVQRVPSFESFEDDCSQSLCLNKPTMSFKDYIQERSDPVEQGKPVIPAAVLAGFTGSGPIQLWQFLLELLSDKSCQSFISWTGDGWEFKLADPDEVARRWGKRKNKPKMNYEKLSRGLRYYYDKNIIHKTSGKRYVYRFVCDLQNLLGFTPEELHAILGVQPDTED
In short, it runs like this:
as §1

Another assay concerns the target T12, ETV3 (Homo sapiens, UniProt P41162-2 1-143).
T12 sequence: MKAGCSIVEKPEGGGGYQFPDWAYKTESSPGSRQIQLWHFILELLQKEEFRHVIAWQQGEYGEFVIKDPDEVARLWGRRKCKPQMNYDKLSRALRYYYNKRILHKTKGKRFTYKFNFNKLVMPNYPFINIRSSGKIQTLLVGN
In outline: as §1

The next assay concerns the target ETV6 (Homo sapiens, UniProt P41212 1-452). In short, it runs like this: as §1

Chain of ELF4 (Q99607 whole entry): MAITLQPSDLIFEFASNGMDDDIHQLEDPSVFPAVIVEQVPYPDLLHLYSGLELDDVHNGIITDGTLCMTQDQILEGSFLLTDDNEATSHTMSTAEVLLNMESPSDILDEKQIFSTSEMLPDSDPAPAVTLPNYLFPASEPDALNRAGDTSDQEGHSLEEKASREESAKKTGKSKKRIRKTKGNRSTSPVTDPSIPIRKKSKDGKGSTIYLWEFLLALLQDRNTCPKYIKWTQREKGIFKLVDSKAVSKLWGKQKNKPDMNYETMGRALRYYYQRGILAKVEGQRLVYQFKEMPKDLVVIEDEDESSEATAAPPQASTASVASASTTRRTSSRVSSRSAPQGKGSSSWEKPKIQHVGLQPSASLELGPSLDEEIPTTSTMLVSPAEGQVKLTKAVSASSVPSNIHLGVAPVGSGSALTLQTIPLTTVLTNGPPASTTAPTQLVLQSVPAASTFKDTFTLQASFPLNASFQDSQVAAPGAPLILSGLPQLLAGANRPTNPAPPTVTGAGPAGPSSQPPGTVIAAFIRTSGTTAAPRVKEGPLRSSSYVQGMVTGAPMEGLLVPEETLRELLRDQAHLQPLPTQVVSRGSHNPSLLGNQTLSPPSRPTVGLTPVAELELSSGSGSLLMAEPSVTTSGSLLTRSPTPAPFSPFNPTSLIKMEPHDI
Chain of ELF1 (P32519 whole entry): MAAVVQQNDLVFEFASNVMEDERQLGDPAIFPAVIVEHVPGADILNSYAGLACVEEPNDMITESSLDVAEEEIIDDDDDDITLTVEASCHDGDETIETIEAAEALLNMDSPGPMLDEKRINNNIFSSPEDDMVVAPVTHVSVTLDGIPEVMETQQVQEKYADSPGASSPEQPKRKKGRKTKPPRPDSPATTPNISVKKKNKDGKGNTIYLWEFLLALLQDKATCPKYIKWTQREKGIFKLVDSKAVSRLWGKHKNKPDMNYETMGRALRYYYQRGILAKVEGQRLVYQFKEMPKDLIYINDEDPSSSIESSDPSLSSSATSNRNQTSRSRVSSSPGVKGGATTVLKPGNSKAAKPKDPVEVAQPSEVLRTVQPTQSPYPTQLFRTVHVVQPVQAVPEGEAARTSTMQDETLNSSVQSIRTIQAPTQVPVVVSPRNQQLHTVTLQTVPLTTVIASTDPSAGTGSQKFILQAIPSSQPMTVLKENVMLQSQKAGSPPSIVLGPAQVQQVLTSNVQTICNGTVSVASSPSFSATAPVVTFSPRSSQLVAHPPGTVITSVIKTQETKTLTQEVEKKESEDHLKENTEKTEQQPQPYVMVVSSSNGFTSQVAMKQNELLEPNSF
Chain of ETV5 (P41161 whole entry): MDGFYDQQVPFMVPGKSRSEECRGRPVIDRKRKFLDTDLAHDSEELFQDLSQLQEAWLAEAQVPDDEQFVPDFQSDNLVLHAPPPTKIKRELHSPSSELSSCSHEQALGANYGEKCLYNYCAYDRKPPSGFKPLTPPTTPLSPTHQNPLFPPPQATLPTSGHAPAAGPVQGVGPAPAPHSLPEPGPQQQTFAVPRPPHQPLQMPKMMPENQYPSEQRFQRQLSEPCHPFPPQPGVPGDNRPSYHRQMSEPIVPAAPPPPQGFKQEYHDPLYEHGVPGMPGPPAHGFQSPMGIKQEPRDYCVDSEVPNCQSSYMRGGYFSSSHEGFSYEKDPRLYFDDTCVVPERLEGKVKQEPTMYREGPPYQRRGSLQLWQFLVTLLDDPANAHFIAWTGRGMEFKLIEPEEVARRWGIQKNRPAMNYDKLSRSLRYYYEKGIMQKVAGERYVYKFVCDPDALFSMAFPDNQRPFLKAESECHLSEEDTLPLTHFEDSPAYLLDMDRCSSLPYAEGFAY
Chain of ETV6 (P41212 whole entry): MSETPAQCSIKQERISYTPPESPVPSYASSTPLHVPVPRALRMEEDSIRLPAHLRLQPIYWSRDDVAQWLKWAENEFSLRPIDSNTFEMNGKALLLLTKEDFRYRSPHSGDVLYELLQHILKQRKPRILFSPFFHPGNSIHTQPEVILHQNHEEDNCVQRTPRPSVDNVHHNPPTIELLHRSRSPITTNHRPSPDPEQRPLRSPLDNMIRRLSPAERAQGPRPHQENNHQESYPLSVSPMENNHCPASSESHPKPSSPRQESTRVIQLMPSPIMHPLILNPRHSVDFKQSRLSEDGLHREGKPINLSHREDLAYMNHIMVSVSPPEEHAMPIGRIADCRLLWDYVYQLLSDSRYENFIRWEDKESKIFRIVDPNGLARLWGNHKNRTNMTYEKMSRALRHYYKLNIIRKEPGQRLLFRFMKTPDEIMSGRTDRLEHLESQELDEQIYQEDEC
Chain of SPIB (Q01892 whole entry): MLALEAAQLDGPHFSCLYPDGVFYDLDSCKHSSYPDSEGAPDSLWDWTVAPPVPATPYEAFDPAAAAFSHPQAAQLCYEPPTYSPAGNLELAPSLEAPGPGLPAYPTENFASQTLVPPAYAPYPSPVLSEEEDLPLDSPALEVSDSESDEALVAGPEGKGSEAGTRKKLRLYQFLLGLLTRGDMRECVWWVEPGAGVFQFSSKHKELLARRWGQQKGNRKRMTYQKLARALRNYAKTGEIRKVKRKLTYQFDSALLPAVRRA
Chain of ETV1 (P50549 whole entry): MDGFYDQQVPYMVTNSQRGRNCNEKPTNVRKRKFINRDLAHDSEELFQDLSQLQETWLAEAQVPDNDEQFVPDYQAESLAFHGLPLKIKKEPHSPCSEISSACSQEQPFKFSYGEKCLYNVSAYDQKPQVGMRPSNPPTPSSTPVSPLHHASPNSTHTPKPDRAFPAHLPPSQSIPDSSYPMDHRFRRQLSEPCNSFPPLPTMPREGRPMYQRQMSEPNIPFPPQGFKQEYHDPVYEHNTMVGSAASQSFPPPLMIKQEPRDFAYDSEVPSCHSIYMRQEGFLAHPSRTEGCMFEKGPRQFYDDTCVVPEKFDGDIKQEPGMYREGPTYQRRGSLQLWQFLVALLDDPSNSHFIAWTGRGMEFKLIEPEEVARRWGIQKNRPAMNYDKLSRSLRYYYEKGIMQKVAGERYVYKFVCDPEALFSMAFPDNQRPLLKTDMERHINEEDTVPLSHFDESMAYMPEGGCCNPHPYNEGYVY

Consider CGATGT, for which the binding signal in the assay with FLI1 is 1.1 fold enrichment (6-mer frequency, TF over GST control); with ELK1 it was 1.07 fold enrichment (6-mer frequency, TF over GST control); with GABPA it was 1.08 fold enrichment (6-mer frequency, TF over GST control); in the assay with ERG, 1.08 fold enrichment (6-mer frequency, TF over GST control); in the assay with ELF1 it was 1.03 fold enrichment (6-mer frequency, TF over GST control); with EHF, 1.11 fold enrichment (6-mer frequency, TF over GST control). The binding signal was 1.15 fold enrichment (6-mer frequency, TF over GST control) with SPI1; 1.08 fold enrichment (6-mer frequency, TF over GST control) with SPIB; 1.04 fold enrichment (6-mer frequency, TF over GST control) in the assay with ELK3; 1.06 fold enrichment (6-mer frequency, TF over GST control) in the assay with FEV; 1.1 fold enrichment (6-mer frequency, TF over GST control) in the assay with ETV5; 1.07 fold enrichment (6-mer frequency, TF over GST control) in the assay with SPIC. Also, the binding signal is 1.04 fold enrichment (6-mer frequency, TF over GST control) in the assay with ELF4; 1.1 fold enrichment (6-mer frequency, TF over GST control) in the assay with ETV1; 1.16 fold enrichment (6-mer frequency, TF over GST control) with ERF; 1.09 fold enrichment (6-mer frequency, TF over GST control) in the assay with ETV3L; 1.12 fold enrichment (6-mer frequency, TF over GST control) with ETS2; 1.19 fold enrichment (6-mer frequency, TF over GST control) with ETV3. In addition, the binding signal with ETV6 is 1.03 fold enrichment (6-mer frequency, TF over GST control).
